# Data from PubChem BioAssay (NCATS).
# Records with an inconclusive call do not appear. A call without a number means that no potency is given here. The source made the active and inactive calls. Calls come from the whole dose curve; as a rule, active = well fitted curve in the direction sought with a large enough effect; inconclusive = small, poorly fitted or top-dose-only effect, or another doubt; inactive = no such curve, though single readings can be large; an effect the other way counts as inactive or inconclusive.
# Legend:
# [1] = qHTS of pediatric cancer cell lines to identify multiple opportunities for drug repurposing: Primary screen for Saos-2 cells (AID 1347097); note: nearly all actives have a fitted effect of over 40% in size; note: potency is the fitted concentration of half-maximal effect
# How it was run: (§1)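 Viability was measured as metabolically active cells after 48 hours of treatment, read by CellTiter-Glo luminescence. Compounds were tested at multiple final concentrations, giving concentration-response curves.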
# [2] = qHTS of pediatric cancer cell lines to identify multiple opportunities for drug repurposing: Primary screen for SK-N-SH cells (AID 1347098); note: nearly all actives have a fitted effect of over 65% in size; note: potency is the fitted concentration of half-maximal effect
# How it was run: (§2)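 Cells (500-1,000/well) rested 5 h, then received compounds for 48 h; metabolically active cells were measured by CellTiter-Glo luminescence. Final concentrations spanned up to 46 µM (MIPE, 11-point) or 0.59 nM-46 µM (NPC, 8-point) in primary screens, 11-point in follow-ups.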
# [3] = qHTS of pediatric cancer cell lines to identify multiple opportunities for drug repurposing: Primary screen for NB1643 cells (AID 1347099); note: nearly all actives have a fitted effect of over 50% in size; note: potency is the fitted concentration of half-maximal effect
# How it was run: as §1
# [4] = qHTS of pediatric cancer cell lines to identify multiple opportunities for drug repurposing: Primary screen for LAN-5 cells (AID 1347100)
# How it was run: as §2
# [5] = qHTS of pediatric cancer cell lines to identify multiple opportunities for drug repurposing: Primary screen for BT-12 cells (AID 1347101); note: nearly all actives have a fitted effect of over 25% in size; note: potency is the fitted concentration of half-maximal effect
# How it was run: as §2
# [6] = qHTS of pediatric cancer cell lines to identify multiple opportunities for drug repurposing: Primary screen for Rh18 cells (AID 1347102); note: nearly all actives have a fitted effect of over 65% in size
# How it was run: as §2
# [7] = qHTS of pediatric cancer cell lines to identify multiple opportunities for drug repurposing: Primary screen for OHS-50 cells (AID 1347103); note: nearly all actives have a fitted effect of over 40% in size; note: potency is the fitted concentration of half-maximal effect
# How it was run: as §2
# [8] = qHTS of pediatric cancer cell lines to identify multiple opportunities for drug repurposing: Primary screen for RD cells (AID 1347104); note: nearly all actives have a fitted effect of over 55% in size
# How it was run: as §1
# [9] = qHTS of pediatric cancer cell lines to identify multiple opportunities for drug repurposing: Primary screen for MG 63 (6-TG R) cells (AID 1347105); note: nearly all actives have a fitted effect of over 50% in size
# How it was run: as §1
Structure (SMILES),Potency [1],Potency [2],Potency [3],Potency [4],Potency [5],Potency [6],Potency [7],Potency [8],Potency [9]
CC(C(=O)c1ccccc1)N(C)C (stereo unspecified),inactive,inactive,inactive,inactive,inactive,inactive,inactive,inactive,inactive
Clc1ccc(C(c2ccc(Cl)cc2)C(Cl)(Cl)Cl)cc1,–,–,–,inactive,inactive,–,–,inactive,–
CCc1cc2c(s1)-n1c(C)nnc1CN=C2c1ccccc1Cl,inactive,inactive,inactive,inactive,inactive,inactive,–,inactive,inactive
CCN[C@H](C)Cc1cccc(C(F)(F)F)c1,inactive,–,inactive,inactive,inactive,inactive,inactive,inactive,inactive
Nc1nc(N)nc(NC2CC2)n1,inactive,inactive,inactive,inactive,inactive,inactive,inactive,inactive,inactive
NC(=O)c1cc([N+](=O)[O-])cc([N+](=O)[O-])c1,inactive,–,inactive,inactive,inactive,–,inactive,inactive,inactive
CC(C)(C)NCC(O)c1ccccc1Cl (stereo unspecified),inactive,–,inactive,inactive,inactive,inactive,inactive,inactive,inactive
CC(Cc1ccccc1)N(C)Cc1ccco1 (stereo unspecified),inactive,–,inactive,inactive,inactive,inactive,inactive,inactive,inactive
C[C@]12CCC(=O)C=C1CC[C@@H]1[C@H]3CC[C@](C)(O)[C@@]3(C)CC[C@@H]12,27.5 µM (active),–,34.7 µM (active),–,28.6 µM (active),inactive,25.5 µM (active),–,–
C#CC(O)(C=CCl)CC (stereo unspecified),inactive,inactive,inactive,inactive,inactive,inactive,inactive,inactive,inactive
CCN[C@@H](C)Cc1cccc(C(F)(F)F)c1,inactive,–,inactive,inactive,inactive,inactive,inactive,inactive,inactive
CCN(CC)CCc1c[nH]c2ccccc12,inactive,37 µM (active),inactive,inactive,inactive,–,–,inactive,inactive
ClCCN1CCCC1,inactive,–,inactive,inactive,inactive,inactive,inactive,inactive,inactive
COP(=S)(OC)Oc1ccc(S(=O)(=O)N(C)C)cc1,inactive,inactive,inactive,inactive,inactive,inactive,inactive,inactive,inactive
